Screens as filed in PubChem BioAssay.
SNCA expr inh = Primary qHTS assay for inhibitors of alpha-synuclein gene (SNCA) expression; HEK-293 SNCA-luciferase knock-in, luminescence, 24 h; Potency, µM (titrated, usually from 57.2 µM), for inactives: top-dose activity change, negative = inhibition, most hits filed as inhibitors; hit rate 0.17% among 140,000;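 further: potency means the concentration at half of the fitted maximal effect; plate controls were DMSO cells for no effect and cell-free wells for full effect; nearly all actives have a fitted effect of over 45% in size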
KDM5B inh = Primary screen for KDM5B Histone Demethylases FDH-coupled qHTS. Lysine-specific demethylase 5B (Homo sapiens), Q9UGL1. KDM5B demethylase, FDH-coupled NADH fluorescence (FDH is formaldehyde dehydrogenase). Potency, µM (series often up to 57.7 µM), actives largely listed as inhibitors. hit rate 2.6% among 220,000. AID 1347165, 2019; further: potency means the concentration at half of the fitted maximal effect; 0% is about no effect; nearly all actives have a fitted effect of over 70% in size
Target sequence (Q9UGL1 whole entry, looked up): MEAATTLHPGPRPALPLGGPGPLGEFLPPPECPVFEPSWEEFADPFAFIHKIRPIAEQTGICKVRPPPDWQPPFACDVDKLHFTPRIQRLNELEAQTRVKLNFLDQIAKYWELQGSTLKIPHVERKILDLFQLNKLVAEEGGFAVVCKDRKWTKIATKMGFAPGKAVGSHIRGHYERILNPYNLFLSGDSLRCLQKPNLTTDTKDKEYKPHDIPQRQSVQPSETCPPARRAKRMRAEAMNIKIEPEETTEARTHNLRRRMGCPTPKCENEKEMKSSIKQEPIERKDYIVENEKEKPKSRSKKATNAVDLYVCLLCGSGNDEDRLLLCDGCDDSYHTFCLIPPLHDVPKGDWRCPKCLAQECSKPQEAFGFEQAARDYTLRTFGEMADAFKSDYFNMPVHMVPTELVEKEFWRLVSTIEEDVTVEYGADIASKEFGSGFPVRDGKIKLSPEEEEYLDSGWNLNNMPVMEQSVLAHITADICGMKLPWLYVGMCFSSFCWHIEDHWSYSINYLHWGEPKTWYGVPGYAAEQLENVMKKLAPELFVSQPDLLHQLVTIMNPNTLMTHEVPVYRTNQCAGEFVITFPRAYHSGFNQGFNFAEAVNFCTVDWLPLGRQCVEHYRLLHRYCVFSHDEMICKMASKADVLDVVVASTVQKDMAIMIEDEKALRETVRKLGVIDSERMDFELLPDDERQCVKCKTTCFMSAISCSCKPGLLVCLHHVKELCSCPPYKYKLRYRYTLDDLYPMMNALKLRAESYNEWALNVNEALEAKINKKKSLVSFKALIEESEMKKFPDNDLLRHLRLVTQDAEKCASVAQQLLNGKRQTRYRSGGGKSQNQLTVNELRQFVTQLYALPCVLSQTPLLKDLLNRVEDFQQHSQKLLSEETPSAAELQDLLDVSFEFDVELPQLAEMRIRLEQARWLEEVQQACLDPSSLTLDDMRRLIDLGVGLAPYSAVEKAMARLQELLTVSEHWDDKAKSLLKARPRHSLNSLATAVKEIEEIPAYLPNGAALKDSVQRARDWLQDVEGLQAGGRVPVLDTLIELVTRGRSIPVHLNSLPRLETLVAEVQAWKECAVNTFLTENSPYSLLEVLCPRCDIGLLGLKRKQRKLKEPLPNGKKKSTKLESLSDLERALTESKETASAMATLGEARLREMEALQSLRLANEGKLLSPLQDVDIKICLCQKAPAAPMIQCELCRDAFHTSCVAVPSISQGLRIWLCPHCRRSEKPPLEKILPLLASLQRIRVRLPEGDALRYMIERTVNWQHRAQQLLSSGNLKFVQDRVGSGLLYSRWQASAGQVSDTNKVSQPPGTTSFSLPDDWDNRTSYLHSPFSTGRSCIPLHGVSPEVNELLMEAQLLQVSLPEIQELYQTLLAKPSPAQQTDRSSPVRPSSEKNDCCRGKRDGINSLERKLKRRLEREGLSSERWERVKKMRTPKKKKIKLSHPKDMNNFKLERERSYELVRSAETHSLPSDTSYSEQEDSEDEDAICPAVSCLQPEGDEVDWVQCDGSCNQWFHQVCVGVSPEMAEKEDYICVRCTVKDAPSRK
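Measured: NADH fluorescence change, 30 min, RT. System: KDM5BΔAP 200 nM final, H3K4me3 peptide, α-KG, Fe(II), ascorbate, NAD⁺ plus FDH, pH 7.5 HEPES. Compounds: titrated, 10 min pre-incubation with enzyme.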
HEK293 viab = GF-AFC viability counterscreen for inhibitors of alpha-synuclein gene (SNCA) expression; HEK-293-SNCA-luc viability, GF-AFC fluorescence, 24 h; Potency, µM (top dose mostly 57.1 µM), inactives show at the highest dose activity change, negative = cytotoxicity, most hits filed as cytotoxic; hit rate 0.12% among 150,000; AID 1671193, 2021;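 further: potency means the concentration at half of the fitted maximal effect; 0% = DMSO-treated cells and -100% = medium-only wells without cells; nearly all actives have a fitted effect of over 30% in size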
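HEK-293-SNCA-luc cells (1500/well) plated 24 h, then exposed 24 h to a dilution series; GF-AFC added 30 min at 37C, fluorescence 405/540 nm; normalised to medium-only and DMSO wells, Hill fit.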
IP6K1 inh = Primary qHTS assay for small molecule inhibitors of Inositol hexaphosphate kinase 1 (IP6K1). IP6K1 kinase, ADP-Glo luminescence, 2 h; active compounds read low. activity change, % (series mostly up to about 58 µM). hit rate 0.81% among 140,000. AID 1645851, 2021; in the data active means activity change below about -25%; further: on the % scale 0 is the no-effect control and ±100 the full control effect
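ADP-Glo luminescence measures ADP made by human IP6K1 during a 2 h RT reaction with ATP/IP6 (mix at 1.3 mM/130 uM); top library doses 57.5 and 19.1 uM final.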
Starred values were filed as active, the others as inactive; i = inactive; u = inconclusive; x = no result given; ! = not active in a repeat; [ ] = remark or other dose. Compounds with a hit are over-represented: about 2.8% of the library has one in this group of screens. Unless noted, the call rests on the fitted dose curve; in most records, active means well fitted curve in the direction sought with a large enough effect; inconclusive means small, poorly fitted or top-dose-only effect, or another doubt; inactive means no such curve, though single readings can be large; an effect the other way counts as inactive or inconclusive.

SMILES	SNCA expr inh	KDM5B inh	HEK293 viab	IP6K1 inh
COc1cc(F)ccc1-c1nc(N2CCOCC2)cc2c1CN(c1ccccc1)C2=O	-26%[87.6 µM]	10µM*	5%[87.6 µM]	4
CCc1cc(CC)n(-c2nc3c(c(=O)[nH]c(=O)n3C)n2CCOC)n1	x	i	x	x
CCNC(=O)CC1COc2ccc(C(=O)NCCOC)cc2N1C (stereo unspecified)	-28%	32µM*	-3%	-3
Cc1cccc(N(C)C(=O)Cn2c(N3CCc4ccccc4C3)nc(C)cc2=O)c1	u	u	11µM*	18
CSCC(=O)N[C@H]1CCN2C(=O)c3cc(/C=C/c4ccccc4)ccc3NC(=O)[C@H]12	15%[87.6 µM]	16µM*	-5%[87.6 µM]	3
Cc1noc(C)c1-c1cc2cc(CO)oc2c(-c2ccc(F)c(Cl)c2)n1	-25%[87.6 µM]	32µM*	-24%[87.6 µM]	-6
COc1ccc(-c2cc3c(=O)n(CCNC(=O)c4c(F)cccc4Cl)ccn3n2)cc1	105%	22µM*	-8%	1
COc1ccc(NC(=O)c2cc3n(n2)CC(c2ccc4c(c2)OCO4)OC3)cc1 (stereo unspecified)	-3%	u	-8%	28
CCOc1cccc2sc(N(CCN(C)C)C(=O)c3ccc4c(c3)OCCO4)nc12	x	i	x	x
Cc1cccc(OCC(O)Cn2c(NCCN(C)C)nc3c2c(=O)n(C)c(=O)n3C)c1 (stereo unspecified)	x	i	x	x
COCC(=O)NC[C@H]1CCN(Cc2ccc(Cl)cc2)C[C@H]1N(C)C	10%	i	0%[12.5 µM]	12
COc1ccc(C(=O)N2CCC3(CC2)CC(=O)c2ccccc2O3)cc1	-20%	32µM*	-24%	10
Cc1cn2cc(C(=O)N3CCC(Oc4cccnc4)CC3)ccc2n1	-8%	u	14%	-3
O=C(N[C@@H](Cn1cc(F)c(=O)[nH]c1=O)C(=O)O)c1cccs1	14%[87.6 µM]	i	2%[87.6 µM]	-7
O=C(N[C@@H]1CN(c2ncccn2)C[C@H]1CO)c1ccc(F)cc1	-8%	u	4%	3
C1=C(CCNc2ncncc2-c2nc(-c3ccccc3)no2)CCCC1	17%	28µM*	6%	-6
O=C(NCc1ccccc1)c1ccc2nnc(Cc3ccco3)n2c1	-1%	x	6%	-14
O=C(Cc1c[nH]c2ncc(-c3ccccc3)cc12)NCCCn1ccnc1	-7%[87.6 µM]	40µM*	5%[87.6 µM]	4
COC(=O)CNC(=O)N1CCCN(Cc2ccncc2)C(c2ccccc2)CC(=O)NCC1 (stereo unspecified)	12%	i	-4%	5
O=C(O)c1ccnc(-c2ccnc(NCCc3noc(C4CCC4)n3)n2)c1	10%	28µM*	-1%	28
Cc1cn2nc(C(=O)Nc3ccc(Cl)c(C)c3)cc2c(N2CCSCC2)n1	55%	22µM*	8%	-4
CSc1ccc(-c2ccc3c(c2)C(=O)N2CC[C@H](NC(=O)c4cccs4)[C@H]2C(=O)N3)cc1	185%	25µM*	-10%	9
C[C@@]1(c2cc(-c3cncnc3)c(F)cc2F)CCSC(N)=N1	-8%	x	17%[23.9 µM]	11
C#CCNC(=O)c1nc(-c2ccsc2)c2cnccn12	-35%[87.6 µM]	32µM*	7%[87.6 µM]	2
Cc1cc(=O)oc2cc(OCC(=O)NCc3ccccn3)c(Cl)cc12	x	i	x	x
SMILES	SNCA expr inh	KDM5B inh	HEK293 viab	IP6K1 inh
Cc1nc2scc(CC(=O)NCCC(C)C)n2c(=O)c1-c1cc(C)n(-c2ccc(F)cc2)n1	-17%	28µM*	-7%	-5
CCN1C(=O)C2CC3(CCN(C(=O)c4cccs4)CC3)CN2C1=O (stereo unspecified)	6%	i	1%	5
O=C(c1ccc(-c2ncc3cnc(C4=CCOCC4)cn23)cc1)N1CC[S+](=O)([O-])CC1	9%[87.6 µM]	35µM*	-4%[87.6 µM]	-12
CCOC(=O)C(C)N1C(=O)S/C(=C/c2cn(CC(=O)OC)c3ccccc23)C1=O (stereo unspecified)	x	i	x	x
O=C(CN1CCN(c2ccccc2)CC1)NC(=O)NCC(F)(F)F	x	i	x	x
O=C1NCc2cc(-c3cc4c(ccn4Cc4ccncc4)c(N4CCOCC4)n3)ccc21	85%[87.6 µM]	32µM*	11%[87.6 µM]	23
